# According to PubChem BioAssay AID1159580 (chemical genetic matrix, 2015):
# The campaign covered roughly 5,500 compounds. About 2,000 (36%) were called active. About 18% were inconclusive and are not listed. The list shows a part of the results. A number with no mark means an inactive call. No stated cut-off is given here; in the data, active means normalized growth mostly below about 0.91 (no sharp cut-off); inconclusive means no clear call, values can overlap the other calls; inactive means mostly above about 0.92.
# Assay: chemical genetic growth profiling, strain panel (AID 1159580);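 further: tested at 20 µM; growth read once vehicle control cultures reached saturation at 30 °C; 1 = growth at the plate median or of vehicle wells; lower values mean less growth of the strain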
# Conditions: growth OD
smiles,measurement,setting,value
CC1=C2C(=CO[C@H](C)[C@H]2C)C(=O)C(C(=O)O)=C1O,normalized growth,"S. cerevisiae deletion strains, locus YJR066W, strain TOR1, active compounds read low",0.799 (active)
same,normalized growth,"S. cerevisiae deletion strains, locus YKL009W, strain mrt4, active compounds read low",0.936
same,normalized growth,"S. cerevisiae deletion strains, locus YKL068W, active compounds read low",0.972
same,normalized growth,"S. cerevisiae deletion strains, locus YKL085W, strain MDH1 (second series), active compounds read low",0.943
same,normalized growth,"S. cerevisiae deletion strains, locus YKL085W, strain MDH1, active compounds read low",0.943
same,normalized growth,"S. cerevisiae deletion strains, locus YKL160W, strain elf1, active compounds read low",0.95
same,normalized growth,"S. cerevisiae deletion strains, locus YKL190W, strain CNB1, active compounds read low",0.979
same,normalized growth,"S. cerevisiae deletion strains, locus YKR001C, strain vps1, active compounds read low",1
same,normalized growth,"S. cerevisiae deletion strains, locus YKR026C, strain gcn3, active compounds read low",0.979
same,normalized growth,"S. cerevisiae deletion strains, locus YKR091W, strain srl3, active compounds read low",0.986
same,normalized growth,"S. cerevisiae deletion strains, locus YLL001W, strain dnm1, active compounds read low",1
same,normalized growth,"S. cerevisiae deletion strains, locus YLL026W, active compounds read low",0.976
same,normalized growth,"S. cerevisiae deletion strains, locus YLL041C, strain sdh2, active compounds read low",0.98
same,normalized growth,"S. cerevisiae deletion strains, locus YLR027C, strain aat2, active compounds read low",0.981
same,normalized growth,"S. cerevisiae deletion strains, locus YLR039C, strain RIC1, active compounds read low",0.92
same,normalized growth,"S. cerevisiae deletion strains, locus YLR058C, strain SHM2, active compounds read low",0.985
same,normalized growth,"S. cerevisiae deletion strains, locus YLR102C, strain apc9, active compounds read low",0.979
same,normalized growth,"S. cerevisiae deletion strains, locus YLR113W, strain HOG1, active compounds read low",0.709 (active)
same,normalized growth,"S. cerevisiae deletion strains, locus YLR221C, strain rsa3, active compounds read low",0.971
same,normalized growth,"S. cerevisiae deletion strains, locus YLR258W, strain gsy2, active compounds read low",0.96
same,normalized growth,"S. cerevisiae deletion strains, locus YLR262C, strain YPT6 (second series), active compounds read low",0.891
same,normalized growth,"S. cerevisiae deletion strains, locus YLR262C, strain YPT6, active compounds read low",0.918
same,normalized growth,"S. cerevisiae deletion strains, locus YLR268W, strain sec22, active compounds read low",0.974
same,normalized growth,"S. cerevisiae deletion strains, locus YLR320W, strain mms22, active compounds read low",0.94
same,normalized growth,"S. cerevisiae deletion strains, locus YLR330W, strain CHS5, active compounds read low",0.98
same,normalized growth,"S. cerevisiae deletion strains, locus YLR342W, strain FKS1 (second series), active compounds read low",0.931
same,normalized growth,"S. cerevisiae deletion strains, locus YLR342W, strain FKS1, active compounds read low",0.954
same,normalized growth,"S. cerevisiae deletion strains, locus YLR357W, strain rsc2, active compounds read low",1.01
same,normalized growth,"S. cerevisiae deletion strains, locus YLR370C, strain arc18, active compounds read low",0.972
same,normalized growth,"S. cerevisiae deletion strains, locus YLR371W, strain rom2, active compounds read low",1.01
same,normalized growth,"S. cerevisiae deletion strains, locus YLR384C, strain iki3, active compounds read low",0.979
same,normalized growth,"S. cerevisiae deletion strains, locus YLR418C, strain cdc73, active compounds read low",0.95
same,normalized growth,"S. cerevisiae deletion strains, locus YML016C, strain PPZ1, active compounds read low",0.976
same,normalized growth,"S. cerevisiae deletion strains, locus YML032C, strain rad52, active compounds read low",0.984
same,normalized growth,"S. cerevisiae deletion strains, locus YML120C, strain ndi1, active compounds read low",0.975
same,normalized growth,"S. cerevisiae deletion strains, locus YML124C, strain tub3, active compounds read low",0.964
same,normalized growth,"S. cerevisiae deletion strains, locus YMR058W, strain fet3, active compounds read low",1
same,normalized growth,"S. cerevisiae deletion strains, locus YMR078C, strain ctf18, active compounds read low",0.984
same,normalized growth,"S. cerevisiae deletion strains, locus YMR125W, strain sto1, active compounds read low",0.996
same,normalized growth,"S. cerevisiae deletion strains, locus YMR129W, active compounds read low",0.973
same,normalized growth,"S. cerevisiae deletion strains, locus YMR205C, strain PFK2, active compounds read low",0.937
same,normalized growth,"S. cerevisiae deletion strains, locus YMR223W, strain ubp8, active compounds read low",0.997
same,normalized growth,"S. cerevisiae deletion strains, locus YMR231W, strain pep5, active compounds read low",0.981
same,normalized growth,"S. cerevisiae deletion strains, locus YMR307W, strain GAS1, active compounds read low",0.85
same,normalized growth,"S. cerevisiae deletion strains, locus YNL067W, strain RPL9B, active compounds read low",0.997
same,normalized growth,"S. cerevisiae deletion strains, locus YNL071W, strain lat1, active compounds read low",0.981
same,normalized growth,"S. cerevisiae deletion strains, locus YNL128W, strain TEP1, active compounds read low",1.01
same,normalized growth,"S. cerevisiae deletion strains, locus YNL153C, strain GIM3, active compounds read low",0.988
same,normalized growth,"S. cerevisiae deletion strains, locus YNL183C, strain NPR1, active compounds read low",0.82 (active)
same,normalized growth,"S. cerevisiae deletion strains, locus YNL209W, strain ssb2, active compounds read low",0.977
same,normalized growth,"S. cerevisiae deletion strains, locus YNL233W, strain BNI4, active compounds read low",1
same,normalized growth,"S. cerevisiae deletion strains, locus YNL248C, strain rpa49, active compounds read low",1.01
same,normalized growth,"S. cerevisiae deletion strains, locus YNL250W, strain rad50, active compounds read low",0.979
same,normalized growth,"S. cerevisiae deletion strains, locus YNL271C, strain bni1, active compounds read low",0.978
same,normalized growth,"S. cerevisiae deletion strains, locus YNL298W, strain CLA4, active compounds read low",0.956
same,normalized growth,"S. cerevisiae deletion strains, locus YNL307C, strain MCK1, active compounds read low",0.985
same,normalized growth,"S. cerevisiae deletion strains, locus YNL322C, strain KRE1 (second series), active compounds read low",0.965
same,normalized growth,"S. cerevisiae deletion strains, locus YNL322C, strain KRE1, active compounds read low",0.968
same,normalized growth,"S. cerevisiae deletion strains, locus YNR049C, strain mso1, active compounds read low",0.988
same,normalized growth,"S. cerevisiae deletion strains, locus YNR052C, strain pop2, active compounds read low",0.997
same,normalized growth,"S. cerevisiae deletion strains, locus YOL012C, strain htz1",1.44
same,normalized growth,"S. cerevisiae deletion strains, locus YOL147C, strain pex11, active compounds read low",0.977
same,normalized growth,"S. cerevisiae deletion strains, locus YOR001W, strain rrp6, active compounds read low",0.972
same,normalized growth,"S. cerevisiae deletion strains, locus YOR061W, strain CKA2, active compounds read low",0.983
same,normalized growth,"S. cerevisiae deletion strains, locus YOR069W, strain VPS5, active compounds read low",0.973
same,normalized growth,"S. cerevisiae deletion strains, locus YOR070C, strain gyp1, active compounds read low",0.974
same,normalized growth,"S. cerevisiae deletion strains, locus YOR080W, strain dia2, active compounds read low",0.972
same,normalized growth,"S. cerevisiae deletion strains, locus YOR083W, strain WHI5, active compounds read low",1
same,normalized growth,"S. cerevisiae deletion strains, locus YOR106W, strain vam3, active compounds read low",1
same,normalized growth,"S. cerevisiae deletion strains, locus YOR136W, strain idh2, active compounds read low",0.985
same,normalized growth,"S. cerevisiae deletion strains, locus YOR144C, strain elg1, active compounds read low",0.981
same,normalized growth,"S. cerevisiae deletion strains, locus YOR184W, strain ser1, active compounds read low",0.989
same,normalized growth,"S. cerevisiae deletion strains, locus YOR231W, strain MKK1, active compounds read low",0.809 (active)
same,normalized growth,"S. cerevisiae deletion strains, locus YOR265W, strain rbl2, active compounds read low",0.967
same,normalized growth,"S. cerevisiae deletion strains, locus YOR270C, strain vph1, active compounds read low",1
same,normalized growth,"S. cerevisiae deletion strains, locus YOR290C, strain snf2, active compounds read low",0.969
same,normalized growth,"S. cerevisiae deletion strains, locus YOR316C, strain cot1, active compounds read low",0.972
same,normalized growth,"S. cerevisiae deletion strains, locus YPL051W, strain arl3, active compounds read low",0.967
same,normalized growth,"S. cerevisiae deletion strains, locus YPL078C, strain atp4, active compounds read low",0.993
same,normalized growth,"S. cerevisiae deletion strains, locus YPL106C, strain sse1, active compounds read low",0.933
same,normalized growth,"S. cerevisiae deletion strains, locus YPL240C, strain hsp82, active compounds read low",0.978
same,normalized growth,"S. cerevisiae deletion strains, locus YPL241C, strain CIN2, active compounds read low",0.971
same,normalized growth,"S. cerevisiae deletion strains, locus YPL256C, strain CLN2, active compounds read low",0.838
same,normalized growth,"S. cerevisiae deletion strains, locus YPR119W, strain clb2, active compounds read low",0.965
same,normalized growth,"S. cerevisiae deletion strains, locus YPR141C, strain kar3, active compounds read low",0.957
same,normalized growth,"S. cerevisiae deletion strains, locus YPR163C, strain tif3, active compounds read low",1.01
same,normalized growth,"S. cerevisiae deletion strains, locus YPR167C, strain met16, active compounds read low",0.987
same,normalized growth,"S. cerevisiae deletion strains, strain wtn01, active compounds read low",0.956
same,normalized growth,"S. cerevisiae strains, strain wild type, active compounds read low",0.974
